Screening data deposited in PubChem BioAssay by Broad Institute.
Only a sample is shown.
aSyn 5UTR act – Activators working through SNCA 5'UTR binding (MLPCN). activity score, % (tested at 7.5 µM), hits read low. 7.1% of 300,000 active. alpha-synuclein 5'UTR reporter, activators screen; in the data active = activity score below about -60%
The depositor's hits bear a star.

SMILES | aSyn 5UTR act
Fc1ccc2nc(Nc3nc4c(F)cccc4s3)sc2c1 | -235.2*
CS(=O)c1ccccc1-c1nc(-c2cccc(Cl)c2)no1 (stereo unspecified) | -143.8*
Cc1cnc(NC(=O)c2ccc(OCC3CCCO3)cc2)s1 (stereo unspecified) | 79.1
Cc1cccc(NC(=O)Nc2ccc(C)c(C)c2)n1 | -119.9*
O=S(=O)(Nc1ccc(F)cc1Cl)c1ccc(-c2cnc(C3CC3)o2)cc1 | 67.6
CC(=O)N1CCN(c2ccc(Nc3ncnc4c3oc3ccccc34)cc2)CC1 | -81.4*
CCOc1ccc(N(C(=O)c2cc3ccccc3oc2=O)C2C=CS(=O)(=O)C2)cc1 (stereo unspecified) | -87.7*
O=C(Cn1nnc2ccccc21)NCc1ccccc1 | -99.9*
CN1CCN(c2ccc(NC(=O)c3ccc4ccccc4c3)cc2)CC1 | 85.3
CCC(C)c1ccc2oc(-c3ccc(NC(=O)Cn4cnc5c(=O)n(C)c(=O)n(C)c54)cc3)nc2c1 (stereo unspecified) | -114.5*
O=C(Nc1ccc2c(c1)OCO2)C1CCN(S(=O)(=O)c2cccs2)CC1 | -64.3*
COc1cc(OC)cc(C(=O)Nc2ccc3c(c2)OCCO3)c1 | -122.8*
O=C(NCCCc1ccccc1)c1ccc([N+](=O)[O-])cc1Cl | -82.7*
COc1ccccc1-c1nnc(-c2ccc(N3CCOCC3)cc2)o1 | -106.0*
O=C(Nc1nccs1)C(=O)c1c[nH]c2ccccc12 | -165.4*
COc1cc(C(=O)N=c2sc3ccccc3n2C)cc(OC)c1OC | -103.3*
O=C(Nc1cccc(Cl)c1)Nc1ccc(Br)cc1F | -114.6*
Cc1ccccc1Nc1c(-c2ccc(N3CCOCC3)cc2)nc2cnccn12 | -66.9*
O=C(Nc1ccc2nsnc2c1)NC1CCCCC1 | -196.8*
COc1ccc(C(=O)Nc2cc3c(cc2Cl)OCCCO3)cc1 | -148.2*
N/C(=N\c1nc2ccccc2o1)NC(=O)c1ccc(F)cc1 | -132.5*
COc1ccc(-c2nnc(N(C)C(=O)c3cccnc3)s2)cc1 | -107.7*
CCCc1nnc(NC(=S)Nc2ccccc2)s1 | -126.6*
CCCC(=O)Nc1ccc(-c2csc(N/N=C\c3ccncc3)n2)cc1 | -116.3*
O=C(CSCc1ccccc1Cl)N1CCN(c2ccccn2)CC1 | -82.0*
SMILES | aSyn 5UTR act
Cn1ncc(Cl)c(Oc2ccc(Cl)cc2)c1=O | -72.6*
COc1ccc(C2C(C(=O)Nc3cccc(C)n3)CCC(=O)N2c2ccc(OC)cc2)cc1 (stereo unspecified) | 73.1
COCCn1c(C)cc(C2=NNC(=Nc3ccccc3F)SC2)c1C | 91.4
CCSc1nnc(NC(=O)C2Cc3ccccc3CN2S(=O)(=O)CC)s1 (stereo unspecified) | -87.6*
CCn1c(C)nc2cc(-c3nc4n(n3)Cc3ccccc3-4)ccc21 | 86.6
O=C(CSc1nnc(-c2ccco2)o1)c1ccc[nH]1 | -158.0*
O=C(CSC1=NCCS1)N1CCc2ccccc21 | -197.6*
O=C(Nc1nnc(S(=O)(=O)N2CCOCC2)s1)c1cccc(F)c1 | -101.9*
COc1ccc(/C=C/C(=O)c2ccc(NC3=NCCCS3)cc2)cc1OC | -99.3*
CC(=O)Nc1cccc(-c2cn3ccccc3n2)c1 | -78.1*
CSc1ccccc1NC(=O)Nc1ccc(Cl)cc1 | -189.8*
COC(=O)c1sccc1NC(=O)c1ccc(OC)cc1OC | -98.2*
Fc1cccc(Cl)c1Cn1nnc(-c2ccc3c(c2)OCO3)n1 | -96.9*
N/C(=N\OC(=O)/C=C/c1ccccc1Cl)c1cccnc1 | -248.2*
COc1ccc(C(=O)/C(=C\c2sccc2C)c2nc3ccccc3o2)cc1 | -67.8*
CN(C)/C=C/C(=O)c1cnc(-c2ccc(Cl)cc2)s1 | -90.4*
N#Cc1ccc(-c2ccc(OCC3CNC(=O)O3)cc2)cc1 (stereo unspecified) | -74.7*
O=C(COc1ccc(Br)cc1Cl)NC(=S)Nc1ccccn1 | -99.9*
COc1ccccc1CNC(=O)CN1C(=O)c2cccc(N)c2C1=O | -64.6*
O=C(OCC(=O)N1CCOCC1)c1cccc(F)c1 | -86.8*
Cc1cc2nc(-c3cccnc3SCC(=O)NC(C)C)[nH]c2cc1C | -122.2*
COc1ccc(-c2nc3ccccc3s2)cc1NC(C)=O | -126.5*
COc1ccc(OCc2cnc(Cl)s2)cc1 | -82.0*
O=C(Nc1nc(-c2ccccn2)cs1)c1ccc(Cl)s1 | 67.7
C/C(=N\NC(=S)Nc1cccc(C)c1)c1ccccc1 | -99.6*
SMILES | aSyn 5UTR act
Cc1ccc(OCc2csc(N)n2)cc1 | -107.6*
Cc1ccc(C(=O)NNc2cc(N3CCCC3)nc(N3CCCC3)n2)cc1 | 73.7
c1ccc(Cc2nnc(-c3ccccc3)o2)cc1 | -120.0*
COc1ccc(-c2cc(C(=O)N3CCN(c4ccccc4)CC3)no2)cc1 | -156.1*
Cc1[nH]c2ccccc2c1/C=C(\C#N)C(=O)NC1CC1 | -80.0*
COc1cc(C)ccc1OCCCOc1ccccc1Br | -149.0*
Cc1cccc(NC(=S)NNC(=O)c2csc(C(C)C)c2)c1 | -211.1*
COc1ccc(NC(=O)c2onc(C)c2Cl)cc1 | -123.6*
Fc1ccc(N2CCN(C3=Nc4cccc5cccc3c45)CC2)cc1 | -173.5*
Cc1cc(SCC(=O)c2ccccc2)nc(C)n1 | -114.7*
O=C(Nc1cccc(-c2ccc(N3CCOCC3)nn2)c1)c1ccc(F)cc1F | -72.7*
CC(=O)c1ccc(NC(=O)CSc2nc(=O)cc(N)n2-c2ccccc2)cc1 | -142.5*
CCCC(=O)Nc1ccc(NC(=O)c2cccs2)cn1 | -104.7*
CC(=O)c1ccc(OC(C)c2nc3ccccc3s2)cc1 (stereo unspecified) | -88.6*
C/C(CC(=O)NC1CCCCC1)=N\NC(=O)c1ccccn1 | -132.3*
O=C(/C=C/c1ccc2c(c1)OCCO2)c1ccccc1 | -136.6*
O=C(Nc1cccc(-c2cn3ccccc3n2)c1)c1ccccc1 | -64.5*
Cc1csc(Nc2ccc(Cl)cc2)n1 | -112.6*
CCc1nnc(NC(=O)CSc2nc3c(cc2C#N)CCCC3)s1 | -90.7*
S=C(NCCc1ccccc1)Nc1ccccn1 | -140.6*
C[n+]1cc[nH]c1SCC(=O)c1ccccc1 | -71.7*
COC(=O)NCC(C)OC(=O)Nc1ccc(Cl)cc1 (stereo unspecified) | -94.8*
Cc1cc(C)c(C#N)c(SCc2cn3c(C)cccc3n2)n1 | -104.4*
COc1ccc(Sc2cnn(-c3ccccc3)c(=O)c2Cl)cc1 | -73.4*
Oc1ccc(-c2nccc(-c3ccc(Cl)cc3)n2)cc1 | -84.3*
SMILES | aSyn 5UTR act
Cc1ccc(NC(=O)c2ccccc2F)nc1 | -87.7*
CC(=O)N(C(C)=O)n1c(C)nc2sc3c(c2c1=O)CCCC3 | 51.2
Cc1ccc(NC(=O)CNCc2cccs2)cc1Br | -84.7*
c1ccc(-c2nc(-c3nccc4ccccc34)oc2-c2ccccc2)cc1 | -81.8*
N#C/C(=C1/CCCCCN1)c1nc2ccccc2s1 | -72.8*
CC1CN(C(=O)c2ccc(COc3ccc(C(C)C)cc3)o2)CC(C)O1 (stereo unspecified) | -110.2*
O=c1c(-c2nc3ccccc3s2)cccn1Cc1ccccc1 | -86.8*
CCOC(=O)C1(CCc2ccccc2)CCN(C(=O)CCn2cncn2)CC1 | -99.0*
COc1ccc(-c2ccc(C(=O)C3CC3)cc2)cc1 | -107.3*
COc1ccc(-c2nn(-c3ccccc3)cc2/C=N/NC(=O)c2ccc(Br)o2)cc1 | -97.5*
